# Compound activity: PubChem BioAssay, National Center for Advancing Translational Sciences (NCATS)
# This is one part of a sample in which hits are shown more often than they occur.
# Pf Dd2 inh: blocks in vitro growth of P. falciparum Dd2 | P. falciparum Dd2 growth, SYBR Green, 72 h | Potency, µM (titrated, usually from 28.9 µM), for the others: top-dose activity, negative = inhibition, hits mostly inhibitors | actives 4.3% (n = 120,000) | AID 1347417; active = well fitted inhibition curve with a large enough effect;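 also: plate controls were DMSO vehicle for no effect and reference drug for full effect; nearly all actives have a fitted effect of over 65% in size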
#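 Readout: SYBR Green fluorescence, 485 nm excitation, 535 nm emission, after ~16 h lysis at 37C. Before that, Dd2-infected red cells (2.5% hematocrit) grew 72 h with compound, 29 uM top final concentration.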
# * hit, by the source's call; i = inactive; ! = not active in a repeat; [ ] = another dose, or the depositor's remark. Potency is read from the fitted curve at half-maximal effect.
SMILES,Pf Dd2 inh
CC1=C[C@@H](CNC(=O)C2CC2)[C@H](C(C)C)C[C@H]1Cc1nc2ncccc2[nH]1,-6%[44.1 µM]
CC(C)CSc1ccccc1NC(=O)c1sc2nc(-c3ccncc3)ccc2c1N,3.2µM*
Cc1ccc(-c2cn3c(n2)CO[C@@H](CNCc2ccc(Cl)cc2)C3)cc1,i
COCc1noc([C@@H]2CN(C(=O)Cc3ccccc3)C[C@H]2CO)n1,i
COc1ccc(OC)c(NC(=O)c2ccc3c(SCC(=O)O)c4c(nc3c2)CCCC4)c1,10µM*
COCCCNC(=O)Cn1cnc2sc(C)c(S(=O)(=O)N3CCN(c4ccccc4OC)CC3)c2c1=O,-13%
CC(C)c1nc2c(c(-c3ccc(Cl)cc3)n1)CCN(Cc1cccnc1)CC2,11µM*
Cc1ccc(-c2noc([C@@H]3C[C@@H](O)CN3Cc3ccc(S(C)(=O)=O)cc3)n2)cc1F,-27%[44.1 µM]
Cc1cc(C)nc(-n2nc(C)c3c2N(C)C(=O)CC3c2ccc(Cl)cc2)n1 (configuration not stated),11%
Oc1ccc(-c2nc(C3CC3)nc3c2CN(Cc2ccccc2C(F)(F)F)CC3)cc1,2.5µM*!
Cc1ccc(-c2ccc3nnc(CNC(=O)C4CCCCC4)n3n2)cc1,9%
COCc1nncn1C1CCN(C(=O)c2ccc(F)cc2)CC1,31%
Cc1ccc(C)c(Nc2nnc(-c3ccc(C)c(S(=O)(=O)N4CCN(C)CC4)c3)c3ccccc23)c1,16%
C=CCN(C)C(=O)C[C@@H]1c2nc(NC(=O)c3ccc(OC)cc3)sc2C[C@@H]2[C@](C)(CO)[C@H](O)CC[C@]21C,-6%
Cn1cc(CN2C[C@@H]3C[C@H]2C(=O)N(CC2CC2)c2ccccc2O3)c2ccccc21,-1%[44.1 µM]
O=C(NCCCn1ccnn1)c1cccc(S(=O)(=O)N2CCOCC2)c1,1%
O=C(NCCCN1CCCC1=O)C1Cn2cccc2C(=O)N1Cc1ccccc1 (configuration not stated),19%
CN1CCC2(CC1)CN(C(=O)c1cncc(Br)c1)Cc1ccccc1O2,-3%
COc1ccc(OC)c(Nc2ncnc3c2nc2n3CCCC2)c1,9%
COCCN1C(=O)c2ccccc2C(C(=O)NCc2ccccc2)C12CCCC2 (configuration not stated),-15%
CN1C[C@H](NC(=O)Nc2cccnc2)CCC[C@@H](C(=O)NCc2cc(F)cc(F)c2)CC1=O,0%
O=C(c1ccc2c(c1)N(Cc1cccc(F)c1)C(=O)c1ccccc1S2)N1CCOCC1,-17%
CC(C)NC(=O)c1ccc(-n2c(-c3ccccc3)cc3c2CCCC3)cc1,i
C[C@]1(CO)[C@H]2Cc3sc(NC(=O)c4ccc(F)cc4)nc3[C@@H](CC(=O)N3CCCCC3)[C@]2(C)CC[C@H]1O,i
CCc1ccc(-c2[nH]nc3nc(-c4ccc(OC)cc4)cc(C(=O)NCCCOC)c23)cc1,i
SMILES,Pf Dd2 inh
CC(C)C(=O)N1Cc2ccccc2CC2(CCCN2C)C1 (configuration not stated),10µM*
O=C(Nc1nc2ccccc2s1)c1ccc(S(=O)(=O)N2CCCC2)cc1,-5%
CCOCc1cc(CN2CCN(c3ccccc3OC)CC2)c(O)c2ncccc12,2µM*
Cc1cccc(C)c1NC(=O)CSc1nc(-c2ccccc2)nc2c1Cc1c(CO)cnc(C)c1O2,12%
CC(C)(C)OC(=O)N1CCC(c2c(C(=O)NCc3cccs3)cnn2-c2ccc(F)cc2F)CC1,4µM*
Cc1ccc(-c2nc(N3CCN(c4ccccc4Cl)CC3)c3ccccc3n2)cc1,32%
Cc1nnc([C@@H]2CC(F)(F)CN2C(=O)c2ccoc2)o1,22%
O=C1N(C2CCCCC2)C[C@H]2CN(Cc3ccc(F)cc3)CCN12,-14%[44.1 µM]
CCCOCc1cc(CN2CCN(c3ccccc3OC)CC2)c(O)c2ncccc12,2.8µM*
CCOc1ccc(CCNC(=O)C2CCN(C(=O)N3CC(CC)Oc4ccccc43)CC2)cc1 (configuration not stated),-14%
Cc1cccc(NC(=O)Nc2ccc(C)n(CC(=O)NC(C)C)c2=O)c1,-23%
Cc1cccc(N2C(=O)CSC23C(=O)N(Cc2cccc(C(F)(F)F)c2)c2ccccc23)c1 (configuration not stated),10µM*
CC1CCN(S(=O)(=O)c2ccc3nc(-c4cccnc4)cc(C(=O)NCCCOC(C)C)c3c2)CC1,i
COc1ccc(CCNC(=O)CCn2c(=O)c3ccccc3n(CC(=O)Nc3cc(Cl)ccc3C)c2=O)cc1OC,i
Cc1cc(-c2ccc(C)c(S(=O)(=O)NCC3CCN(Cc4ccccc4F)CC3)c2)on1,i
COc1ccc(CN2CCN3C(=O)N(Cc4ccc(OC)cc4)C[C@H]3C2)cc1,-6%[44.1 µM]
CCn1c2ccccc2c2cc(CN3CCN(Cc4ccccc4F)CC3)ccc21,i
CN1c2cc(C(=O)NCc3ccccc3)ccc2C(=O)N2CCCCC21 (configuration not stated),i
O=C(CCc1ccccc1)N1CCCC(c2noc(COc3ccccc3F)n2)C1 (configuration not stated),-11%
Cn1ncc(N2CCC(NC(=O)Cc3cccc(F)c3)CC2)cc1=O,-1%
Cc1ccc(-c2nnc(Nc3cccc(Cl)c3)c3ccccc23)cc1S(=O)(=O)N1CCOCC1,6%
O=C(NC1CC1)c1ccc(Cn2c(SCc3ccc(F)cc3)nc3cccnc32)cc1,-2%
Oc1ccccc1CN1CCNc2cc(Nc3cccnc3)ncc2C1,8.9µM*
COc1ccc(NC(=O)Cn2c(N3CCN(c4ccccc4)CC3)nc(C)cc2=O)cc1OC,-15%
Cc1noc(-c2ccc(C(C)(C)C)cc2)c1C(=O)NCc1cc(F)cc(F)c1,10µM*
SMILES,Pf Dd2 inh
O=C(Cn1nc(-c2ccccc2)c2c(c1=O)CCCC2)Nc1ccc(F)c(Cl)c1,i
Cc1cccc(NC(=O)CCS(=O)(=O)c2ccc3c(c2)n(C)c(=O)c(=O)n3C)c1C,45%
CS(=O)(=O)N(C1CC1)C1CCOC2(CCN(C(=O)c3ccc(F)cc3)CC2)C1 (configuration not stated),i
O=C(Cc1ccccc1)Nc1sc2c(c1C(=O)Nc1cccc(Cl)c1)CCCCC2,i
Cc1c(C(=O)N(C)C)sc2c1c(=O)n(-c1ccc(Cl)c(Cl)c1)c(=O)n2CC(=O)Nc1cccc(C(F)(F)F)c1,i
CCOC(=O)c1[nH]c2c(c1Cc1ccccc1OC)C(=O)CC(c1ccccc1)C2 (configuration not stated),11µM*
Oc1ccccc1-c1nc2cnccn2c1Nc1ccc(Cl)cc1,2.5µM*
O=C(NC1CCC(O)CC1)c1ccc(-c2ncc3cnc(-c4ccccc4)cn23)cc1 (configuration not stated),-12%[44.1 µM]
CCC(=O)Nc1cc(C(=O)NCc2ccc(N3CCN(C)CC3)cc2)c2ccc(C)nc2c1,10µM*
COCC1CN(Cc2cccnc2)CC12CCNCC2 (configuration not stated),7%
COc1ccc(-c2oc3ncn4nc(COc5c(C)cccc5C)nc4c3c2-c2ccc(OC)cc2)cc1,11µM*
O=C(CCC1N=C2c3ccccc3N=C(SCc3ccc(Cl)cc3)N2C1=O)NCc1cccs1 (configuration not stated),57%
O=C(OCc1ccccc1Cl)c1ccc(-c2nnn(Cc3ccc(F)cc3)n2)cc1,-9%
CCN1CCN(C2(C(=O)NCCc3ccccc3)Cc3ccccc3C2)CC1,5µM*
CC(C)N1C(=O)[C@@H]2[C@@H](CCN2C(=O)CCCC(=O)O)N(Cc2cccc(F)c2)C1=O,-10%[44.1 µM]
CN1CC(=O)N(C2CCNCC2)Cc2c1ncnc2N(C)Cc1ccc(F)cc1,13%
CCc1nc2c(c(-c3ccc(O)cc3)n1)CCN(Cc1ccncc1)CC2,i
CCOC(=O)c1cccc(NC(=O)c2cc3c(-c4cccc(OC)c4)nn(C)c3s2)c1,-7%
